These results are taken from ChEMBL document CHEMBL3988442, “University of Dundee, Small-Polar-MMV Screening Library” (2021).

About 1,200 (3.2%) of roughly 38,000 compounds showed an effect of 50% or more. The median lay at about -58%. The sample holds strong results, similar compounds and a random draw of the others, so the mix is not that of the screen.

The subject of the assay is Plasmodium falciparum. As to the kind of experiment: Calibr Malaria Delayed Death Assay SOP. The arrangement: scale not given: in the data most compounds retested in dose-response had high values. The settings on record: concentration 4.99e-06 (unit not given; other assays of the set use mol/L). Type of assay: functional, organism-based.
Regarding `CCC[C@@H]1CN(C(=O)c2cc3ccccc3cc2O)C[C@H]1N(C)C`, the “Percent Effect” value turned out to be 51.44%. On to `NC(=O)C1CCN(CCCNC(=O)Nc2nncs2)CC1`, for which the “Percent Effect” value is reported as -69.85%. In the case of `COC[C@]1(O)CCN(Cc2c[nH]c(CC3CCCC3)n2)CC1(C)C`, the “Percent Effect” value is recorded as 15.86%. As for `CCCN1CCC(N2CCOC(Cc3cccc(OC)c3)C2)CC1` (stereo not drawn), the figure is -127.7%; as for `CCC1CN(Cc2c(O)ccc3oc4c(c23)CCCC4)CCO1` (stereo not drawn), 59.59%; as for `COc1nccnc1-c1cc(NC2CCCC2)nc2[nH]ccc12`, 19.53%. As for `CC(NC(=O)N1CCNC(=O)CC1)c1c(F)cccc1Cl` (stereo not drawn), the figure is -91.59%; as for `Cc1cc(=O)n(C)cc1NC(=O)Cc1cccc(F)c1`, -34.19%. As for `O=C1NCCN1C1CCN(c2ccnc(-c3ccccc3)n2)CC1`, the figure is -68.77%; as for `Cc1cccc(N2CCC3(CCN(Cc4ccccn4)CC3)CC2)n1.O=C(O)C(F)(F)F.O=C(O)C(F)(F)F`, 62.64%; as for `CN(C)C(=O)N1CC2(CCNCC2)c2cc(Cl)ccc21.Cl`, 23.36%. In the case of `CCN1CCCCC1C(=O)N1CCC(OCCOC)CC1` (stereo not drawn), the “Percent Effect” value is listed as -112.4%.

For the molecule `CC(C)Nc1ncnc2c1CCNCC2`, the “Percent Effect” value is -47.68%. As for `NC(=O)c1cccnc1N1C[C@@H]2CC[C@H](C1)N(Cc1ccccn1)C2=O`, the figure is -36.76%; as for `CCc1ncc(C(=O)NC(C)(C)C(=O)OC)s1`, -64.84%; as for `CSCC(=O)N(C)Cc1ccccc1`, -13.25%.

Consider `CN(Cc1nnc(C2CC2)n1C)S(=O)(=O)Cc1ccccc1F`, for which the “Percent Effect” value was -39.05%.

In the case of `CCCc1nnc([C@H]2CCN(Cc3ncc[nH]3)C2)o1`, the “Percent Effect” value is recorded as -53.09%. As for `NC(=O)Cn1ccnc1C1CCCN(Cc2ccccc2OC(F)F)C1` (stereo not drawn), the figure is -1.798%; as for `c1ccc(OCCNCc2cccs2)nc1`, -81.56%; as for `CC(C)[C@@H]1CN(CCOc2ccc(Cl)cc2)C[C@H]1NS(C)(=O)=O`, 45.65%.

With `COc1ccc(CNCC2CCN(CCO)CC2)cc1F`, the “Percent Effect” value turned out to be 57.05%. As for `Cl.NC(CC1CCCC1)c1ccccc1` (stereo not drawn), the figure is 67%.

In the case of `CC(c1ccc(C(F)(F)F)cc1)N1CCN(CCS(C)(=O)=O)CC1` (stereo not drawn), the “Percent Effect” value is reported as -72.63%.

As for `COc1ccc(F)c(CN2CCCC(O)(CNCC(C)(C)C)C2=O)c1` (stereo not drawn), the “Percent Effect” value was 48.73%.

With `Cn1cc(CN2CCS(=O)(=O)C(C)(C)C2)cn1`, the “Percent Effect” value is given as -18.08%. For `NC(=O)CCC1CCCN(c2ccnc3cc(F)ccc23)C1` (stereo not drawn), the “Percent Effect” value was determined as 82.57%. As for `Cc1nc(CNC(=O)NC(C)c2ccc3c(c2)OCCO3)cs1` (stereo not drawn), the figure is -69.15%; as for `CN(C)C(C)(C)CNC(=O)C(C)(C)c1ccccc1F`, 51.42%. As for `CC(NCC1CCN(CCO)CC1)c1cccc(Cl)c1` (stereo not drawn), the figure is 84.07%; as for `COc1ccc(C(C)NCc2ccc(OC)c(OC)c2OC)cc1F.Cl` (stereo not drawn), 34.25%.

Consider `O=C(NC1CCCC1)C1Cc2nc(-c3ccsc3)sc2N1CC1CC1` (stereo not drawn), for which the “Percent Effect” value was determined as -48.35%. As for `CCc1nnc(SCc2nonc2C)n1C`, the figure is -83.75%. As for `Cc1ccc(NC(=O)NCCc2cnn(C)c2)c(N(C)C)n1`, the figure is -69.56%; as for `CCn1nc2c(cc1=O)CN(Cc1nc(CCOC)no1)CC2`, -158.3%; as for `CCOc1ccnc(N2CCCN(c3nc(CC)ns3)CC2)n1`, -65.97%. `CC1CCN(CC(O)Cn2cnc3ccc(Cl)cc3c2=O)CC1` (stereo not drawn): the “Percent Effect” value is listed as 28.19%.

As for `NC(=O)C1CCN(c2ncccc2C(=O)N2CCc3ccccc32)C1` (stereo not drawn), the “Percent Effect” value amounted to -5.535%. As for `Cc1cc(S(C)(=O)=O)c(C)c(S(=O)(=O)N2CCCCCC2)c1`, the figure is -98.91%; as for `O=c1c(CN2CCCCCC2)coc(O)c1CN1CCCCCC1`, 53.69%; as for `Cc1cnc(N2CCC(OCCN3CCCCC3)C2)nc1C` (stereo not drawn), 23.23%. As to `O=S1(=O)CCC(S(=O)(=O)c2cccc(S(=O)(=O)N3CCCCCC3)c2)C1` (stereo not drawn), the “Percent Effect” value is recorded as -52.35%. As for `Cc1ccnc(NC(=O)c2ccc(Br)o2)c1`, the figure is -122.7%; as for `CS(=O)(=O)CCCNc1cccc(COC2CCCCC2)c1`, -119.3%. As for `CCc1ccc(CN(CCN(C)C)Cc2ccc(C)s2)nc1`, the figure is 91.79%. As for `CSCC(=O)NCc1cc(Br)ccc1OC(F)F`, the figure is -97.53%; as for `CNC(=O)CN(C)CC1(c2ccc(Br)cc2)CC1`, 20.85%; as for `CC[C@H]1CN2CC[C@H]1C[C@@H]2CNC(=O)Nc1cccc(C#N)c1`, -82.85%.

On to `O=C(NCCCNC(=O)c1ccccc1)Nc1ccc(F)cc1F`, for which the “Percent Effect” value was -135.1%. With `CN(Cc1nnc(C2CC2)n1C)S(=O)(=O)c1ccccc1F`, the “Percent Effect” value amounted to -15.64%. As to `CNC(=O)C1CCN(c2nc3nc[nH]c(=O)c3s2)CC1`, the “Percent Effect” value is listed as -123.8%. As for `Cc1ccc(CN2CCCC3(CCN(Cc4ccoc4)CC3)C2)cc1.O=C(O)C(F)(F)F.O=C(O)C(F)(F)F`, the figure is 79.2%. For `CC(C)Nc1ccnc(N2Cc3cnc(C(C)(C)C)nc3C2)n1`, the “Percent Effect” value is reported as 49.86%.
